According to PubChem BioAssay (NCI):
Compounds without any hit were thinned out: in the full panel of roughly 83,000, 20% have a hit.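 Cell lines were cultured in 96-well plates, exposed to a single compound concentration, and assessed for percent growth 48 hours later.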 A number with no mark means an inactive call. Activity calls are given as the source filed them. Rule for the calls: active = growth percent below 10; inactive = the rest.

Assays:
Experiment in all cases: NCI-60 one-dose screen, 48 h (100 = growth as untreated, 0 = no growth, -100 = all killed)
Settings in all cases: 10 µM unless noted
SK-MEL-2 melanoma = tested on: SK-MEL-2 melanoma
EKVX NSCLC = tested on: EKVX NSCLC
SN12C renal = tested on: SN12C renal
UO-31 renal = tested on: UO-31 renal
TK-10 renal = tested on: TK-10 renal
ACHN renal = tested on: ACHN renal
CAKI-1 renal = tested on: CAKI-1 renal
A498 renal = tested on: A498 renal
CCRF-CEM leukemia = tested on: CCRF-CEM leukemia
MOLT-4 leukemia = tested on: MOLT-4 leukemia
SR leukemia = tested on: SR leukemia
RPMI-8226 leukemia = tested on: RPMI-8226 leukemia
OVCAR-8 ovarian = tested on: OVCAR-8 ovarian
OVCAR-5 ovarian = tested on: OVCAR-5 ovarian
OVCAR-4 ovarian = tested on: OVCAR-4 ovarian
SK-OV-3 ovarian = tested on: SK-OV-3 ovarian
IGROV1 ovarian = tested on: IGROV1 ovarian
OVCAR-3 ovarian = tested on: OVCAR-3 ovarian
HS 578T breast = tested on: HS 578T breast
NCI/ADR-RES ovarian = tested on: NCI/ADR-RES ovarian

Row | Structure (SMILES) | growth (SK-MEL-2 melanoma) | growth (EKVX NSCLC) | growth (SN12C renal) | growth (UO-31 renal) | growth (TK-10 renal) | growth (ACHN renal) | growth (CAKI-1 renal) | growth (A498 renal) | growth (CCRF-CEM leukemia) | growth (MOLT-4 leukemia) | growth (SR leukemia) | growth (RPMI-8226 leukemia) | growth (OVCAR-8 ovarian) | growth (OVCAR-5 ovarian) | growth (OVCAR-4 ovarian) | growth (SK-OV-3 ovarian) [%] | growth (IGROV1 ovarian) | growth (OVCAR-3 ovarian) | growth (HS 578T breast) [%] | growth (NCI/ADR-RES ovarian)
1 | COc1ccc(-c2ccc(SCC(=O)Nc3ccc(S(N)(=O)=O)cc3Br)nn2)cc1 | 68.9% | 78% | 88.4% | 88.3% | 116% | 86.7% | 63.1% | 89.8% | 98.7% | 93.7% | 92.7% | 85.8% | 48.7% | 99.6% | 38% | 62.3 | 105% | 98.3% | 44.8 | 95.3%
2 | CN(C)c1nc(NCCNS(=O)(=O)c2ccc(C(=O)/C=C/c3ccc(Cl)cc3)cc2)nc(Nc2ccc(F)cc2)n1 | -56.5% (active) | 2.04% (active) | -97.7% (active) | 5.91% (active) | -16.9% (active) | -24.9% (active) | -23.3% (active) | 9.56% (active) | 5.38% (active) | -12.2% (active) | -41.1% (active) | -17.6% (active) | -73.5% (active) | -67% (active) | -28.3% (active) | 26 | -49.6% (active) | -94.8% (active) | 25.8 | -83.5% (active)
3 | COc1c(F)ccc(C(=O)Nc2ccc3nc(NC(=O)C4CCCN(S(=O)(=O)c5cccc(Cl)c5)C4)sc3c2)c1F (stereo not given) | 88.5% | 92.8% | 84.3% | 75.2% | 118% | 82.4% | 74.4% | 113% | 85.3% | 42.8% | 44.5% | 42.8% | 98.8% | 102% | 83.1% | 105 | 81.6% | 105% | 62.6 | 80.5%
4 | O=C(O)Cn1c(O)c(/C=C2/C=c3cc4c(cc3=NC2=O)OCCO4)sc1=S | 117% | 101% | 97.5% | 89.9% | 110% | 119% | 99.3% | 118% | 97.3% | 105% | 89.2% | 98.2% | 110% | 112% | 109% | 129 | 114% | 110% | 107 | 103%
5 | COc1cccc(-c2nc(Nc3ccc(S(N)(=O)=O)cc3)c3ccccc3n2)c1 | 46.6% | 45.5% | 44.6% | 17.4% | 47.3% | 17.7% | 25.2% | 23.9% | 18.7% | 16.8% | 23.6% | 6.94% (active) | 35.5% | 72.5% | 35.1% | 73.5 | 42.4% | 22.9% | 44 | 26.4%
6 | Cc1ccc(NCC(=O)Cn2cc(COc3ccc(C=Nc4cnc5ccccc5c4)cc3)nn2)cc1 | 136% | 106% | 99.9% | 90.1% | 109% | 107% | 97% | 124% | 102% | 108% | 103% | 110% | 103% | 107% | 113% | 98.4 | 112% | 139% | 106 | 113%
7 | COc1ccc(-c2nc3cc(C)ccc3n2CC(=O)N=Nc2c(O)[nH]c3ccc(Br)cc23)cc1 | 61.6% | -36.5% (active) | -57.8% (active) | 53.5% | 25.6% | 15.5% | 54.6% | 136% | 58.8% | 23.3% | 2.47% (active) | 42% | -61.8% (active) | -4.99% (active) | -18.3% (active) | 35 | 23.9% | 14.9% | 20.3 | -22% (active)
8 | Cc1ccc([C@H]2C(C(=O)c3ccc(Cl)cc3)C3(N[C@@H]2c2ccccc2)C(=O)Nc2ccccc23)cc1 (stereo not given in full) | 15.6% | 29.6% | 4.19% (active) | 17.7% | 40.8% | 22.5% | 32% | 75.5% | 14.7% | -26.6% (active) | 23.3% | 6.4% (active) | 66% | 52.2% | 49.4% | 53.2 | 59.4% | 37.3% | 60.3 | 35.4%
9 | C#CCOc1cc(N(CC)CC)ccc1C(C(=O)NC(C)(C)C)N(C(=O)C1CCc2cc(F)ccc2O1)c1ccc(F)c(Cl)c1 (stereo not given) | -6.45% (active) | 54.4% | 55.8% | 47.2% | 85.2% | 61.6% | 41.1% | 73% | 52.8% | 21.2% | 35% | 38.3% | 69% | 82.7% | 57.8% | 73.1 | 70.5% | 57.7% | 75.2 | 72.9%
10 | COc1cc2oc(-c3cccc(NC(=O)[C@H](Cc4ccccc4)NC(=O)OC(C)(C)C)c3)cc(=O)c2c(OC)c1OC | 20.9% | 55.9% | 32% | 18.2% | 45.2% | 18.1% | 31.7% | 77.9% | 32% | 9.42% (active) | 22.5% | 22.7% | 26.7% | 80.8% | 41.4% | 78.7 | 32.7% | 36.3% | 16.4 | 29.6%
11 | COc1cc2oc(-c3cccc(C(=O)Nc4ccc(Cl)cc4)c3)cc(=O)c2c(OCCNC(=O)[C@@H](N)CCC(=O)O)c1OC | 104% | 70.8% | 61.6% | 80.1% | 114% | 92.5% | 68.9% | 157% | 75.6% | 36.6% | 42.7% | 25.5% | 73.7% | 76.9% | 91.9% | 88.8 | 62.9% | 113% | 88.9 | 97.4%
12 | Cc1cc(C)cc(NC(=O)Cn2cc(COn3nnc4ccccc43)nn2)c1 | 105% | 102% | 97.3% | 92.5% | 100% | 100% | 97.4% | 118% | 105% | 100% | 90.1% | 108% | 104% | 102% | 109% | 103 | 104% | 129% | 102 | 102%
13 | Cc1ccc(S(=O)(=O)c2nc(S(=O)(=O)c3ccc(C)cc3)c(Cl)s2)cc1 | 42.5% | 0.151% (active) | -20.5% (active) | -6.4% (active) | -50.4% (active) | -92.3% (active) | -75.8% (active) | 122% | 5.23% (active) | 16.6% | 3.18% (active) | -32.7% (active) | 9.84% (active) | 31.6% | -26.1% (active) | 133 | 44.8% | -87.5% (active) | 86.5 | 29.5%
14 | O=C(Cn1c(/C=C/c2ccccc2)nc2ccccc2c1=O)Nc1ccc(Cl)cc1 | 114% | 98.6% | 19.2% | -24.6% (active) | -12% (active) | -65.6% (active) | 20.4% | -15.5% (active) | 85.6% | 86.9% | 87.6% | 86.8% | 58.3% | 68.7% | -22.4% (active) | 40.2 | 67.7% | 29.2% | 37.8 | 66.6%
15 | COC(=O)/C=C/c1cccc2c1C(=O)NC(C)(c1cc3ccccc3oc1=O)N2 (stereo not given) | -2.01% (active) | 78.2% | 73.8% | 31.3% | 49% | 30.8% | 20.7% | 49.7% | 83.7% | 63% | 58.7% | 82.6% | 66.9% | 77.6% | 70% | 41.7 | 32% | 74.1% | 72 | 80.1%
